Data on 15 compounds can be found in PubChem BioAssay (NCATS).

Experiment in all cases: qHTS profiling for inhibitors of Plasmodium falciparum proliferation (AID 504749); also: nearly all actives have a fitted effect of over 60% in size
What all share (conditions): P. falciparum in erythrocytes, SYBR Green DNA, 72 h; series mostly up to 28.7 µM

One assay has as its system CP247. The procedure, abridged: (§1)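 P. falciparum-infected erythrocytes (0.3% parasitemia, 2.5% hematocrit) incubated with compound 72 h at 37 C, 5% CO2. Parasite DNA detected by SYBR Green after lysis, overnight at room temperature; normalised to 0.29 uM artemisinin and DMSO.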
The subject of a further assay is CP250. The method, boiled down:
as §1

A further assay relates to CP252. The method, boiled down:
as §1

The subject of the next assay is CP256. The procedure, abridged: as §1
In a further assay the test system is CP260. The method, boiled down:
as §1

In a further assay the test system is CP262. The method, boiled down: as §1
The next assay relates to CP265. The procedure, abridged:
as §1

Another assay relates to CP268. The procedure, abridged:
as §1

The subject of the next assay is CP269. The procedure, abridged:
as §1

For another assay, the system named is CP286. The method, boiled down: as §1
For another assay, the system named is CP297. The method, boiled down: as §1
The next assay relates to CP305. The procedure, abridged: as §1
In another assay the test system is CP315. The method, boiled down: as §1
For another assay, the system named is CP329. The procedure, abridged:
as §1

In a further assay the test system is CP335. The procedure, abridged:
as §1

Another assay relates to DFO2036. The procedure, abridged: as §1
The next assay deals with CP266. The procedure, abridged: as §1
A further assay has as its system CP291. The procedure, abridged: as §1
The subject of the next assay is DIV14. The procedure, abridged:
as §1

Another assay has as its system CP325. The procedure, abridged: as §1

Records with an inconclusive call do not appear. Calls of active or inactive are those of the source. Calls follow the shape of the dose curve; as a rule, active = well fitted inhibition curve with a large enough effect; inconclusive = small, poorly fitted or top-dose-only effect; inactive = flat fitted curve, though single readings scatter.
Potency is read from the fitted curve at half-maximal effect.

Regarding `Cc1cc(-c2ccccc2)nnc1NCCN1CCOCC1`, the Potency result in the assay on CP247, with CP250, in the assay on CP252, in the assay on CP256, in the assay on CP260 and in the assay with CP262 was “inactive” in each case. Further, the Potency entry in the assay on CP265, with CP268, with CP269, in the assay on CP286, with CP297 and in the assay with CP305 was “inactive” in each case. For the same compound, the Potency entry with CP315, in the assay with CP329, in the assay on CP335 and in the assay on DFO2036 was “inactive” throughout.
As to `O=C(O)CCC(=O)Nc1ccc(S(=O)(=O)Nc2nccs2)cc1`, the Potency result in the assay on CP247, in the assay with CP250, with CP252, in the assay on CP256, with CP260 and with CP262 was “inactive” in each case. Moreover, the Potency entry in the assay on CP265, in the assay with CP266, with CP268, in the assay on CP269, in the assay with CP286 and in the assay with CP291 was “inactive” each time. Moreover, the Potency entry in the assay on CP297, with CP305, in the assay on CP315, with CP329, in the assay with CP335 and with DFO2036 was “inactive” each time. Further, the Potency entry in the assay on DIV14 was “inactive”.
For the compound `CCOCCn1c(N2CCCN(C)CC2)nc2ccccc21`, the Potency result with CP247, with CP250, with CP252, in the assay with CP256, in the assay on CP260 and in the assay on CP262 was “inactive” each time. Further, the Potency result with CP269, in the assay with CP286, in the assay on CP291, with CP315, in the assay with CP325 and in the assay on CP329 was “inactive” each time. For the same compound, the Potency in the assay with DIV14 was 7.57 µM (active).
Turning to `CCN(CC)CCNC(=O)c1cc(Br)c(N)cc1OC`, the Potency entry with CP247, in the assay with CP250, in the assay with CP252, in the assay with CP256, in the assay on CP260 and with CP262 was “inactive” throughout. Also, the Potency entry in the assay with CP265, in the assay on CP266, in the assay with CP268, with CP269, with CP286 and in the assay with CP291 was “inactive” in each case. The Potency result in the assay with CP305, in the assay on CP315, in the assay with CP325, with CP329, in the assay on CP335 and in the assay with DFO2036 was “inactive” in each case. The Potency entry in the assay on DIV14 is “inactive”.
Consider `O=C(Nc1cccc(C2=NCCN2)c1)Nc1cccc(C2=NCCN2)c1`, for which the Potency was 2.82 µM (active) in the assay on CP247; 3.55 µM (active) in the assay on CP250; 3.16 µM (active) in the assay on CP252; 0.708 µM (active) in the assay on CP256; 2.51 µM (active) in the assay on CP260; 4.78 µM (active) with CP262. In addition, the Potency with CP268 was 15.1 µM (active); in the assay on CP269, 12 µM (active); in the assay on CP286, 2 µM (active); in the assay with CP291, 15.1 µM (active); in the assay with CP297, 13.5 µM (active); in the assay with CP305 it was 7.57 µM (active). For the same compound, the Potency was 16.9 µM (active) with CP315; 13.5 µM (active) in the assay on CP329; 12 µM (active) in the assay on CP335; 1.78 µM (active) in the assay with DFO2036; 3.01 µM (active) with DIV14.
On to `CCOC(=O)Nc1ccc2c(c1)N(C(=O)CCN1CCOCC1)c1ccccc1S2`, for which the Potency result in the assay on CP247, with CP250, in the assay with CP252, with CP256, in the assay on CP260 and in the assay on CP262 was “inactive” each time. The Potency result in the assay on CP265, with CP266, in the assay on CP268, with CP269, with CP286 and in the assay with CP291 was “inactive” in each case. Moreover, the Potency entry in the assay on CP297, with CP305, with CP325, in the assay on CP329, in the assay on CP335 and with DFO2036 was “inactive” in each case. Further, in the assay on DIV14, the Potency entry is “inactive”.
Consider `c1ccc(CC2=NCCN2)cc1`, for which the Potency entry with CP247, in the assay on CP250, in the assay with CP252, with CP256, in the assay on CP260 and in the assay with CP262 was “inactive” each time. In addition, the Potency result with CP265, in the assay with CP266, in the assay on CP268, with CP269, with CP286 and in the assay with CP291 was “inactive” in each case. The Potency entry in the assay on CP297, in the assay on CP305, in the assay on CP315, in the assay on CP325, with CP329 and in the assay with DFO2036 was “inactive” throughout. Further, in the assay with DIV14, the Potency result is “inactive”.
For `NS(=O)(=O)c1cc(C(=O)O)cc(N2CCCC2)c1Oc1ccccc1`, the Potency result in the assay with CP247, with CP250, in the assay on CP252, in the assay with CP256, in the assay on CP260 and in the assay with CP262 was “inactive” in each case. Besides, the Potency result in the assay on CP265, in the assay on CP268, with CP269, in the assay with CP286, in the assay on CP291 and in the assay with CP297 was “inactive” in each case. Moreover, the Potency entry in the assay on CP305, in the assay on CP315, in the assay on CP325, in the assay with CP329, with CP335 and with DFO2036 was “inactive” throughout. The Potency result in the assay with DIV14 is “inactive”.
Turning to `COc1ccccc1N1CCN(CCCCNC(=O)c2ccc(-c3ccc(C(C)=O)cc3)cc2)CC1`, the Potency result in the assay with CP247, with CP250, with CP252, in the assay on CP256, in the assay with CP260 and in the assay on CP262 was “inactive” throughout. The Potency result with CP265, with CP266, with CP268, in the assay with CP269, with CP291 and in the assay on CP297 was “inactive” in each case. For the same compound, the Potency result with CP305, with CP315, with CP325, with CP329, with CP335 and in the assay on DFO2036 was “inactive” in each case. Besides, the Potency result in the assay with DIV14 is “inactive”.
In the case of `Cn1c(=O)c2[nH]c(Br)nc2n(C)c1=O`, the Potency entry in the assay with CP247, with CP250, in the assay with CP252, in the assay with CP256, in the assay with CP260 and with CP262 was “inactive” in each case. Moreover, the Potency entry in the assay with CP265, with CP266, with CP268, in the assay on CP269, in the assay with CP286 and with CP291 was “inactive” in each case. The Potency result with CP297, with CP305, in the assay with CP315, with CP325, in the assay on CP329 and in the assay with CP335 was “inactive” in each case. The Potency entry in the assay with DIV14 is “inactive”.
Turning to `O=C(O)CCNC(=O)c1ccccc1`, the Potency entry in the assay on CP247, with CP250, in the assay on CP252, with CP256, in the assay on CP260 and with CP262 was “inactive” throughout. The Potency result with CP265, in the assay with CP268, with CP269, in the assay on CP286, in the assay with CP291 and with CP297 was “inactive” in each case. The Potency result with CP305, with CP315, with CP325, with CP329, in the assay on CP335 and with DFO2036 was “inactive” in each case. Moreover, in the assay with DIV14, the Potency result is “inactive”.
Regarding `CCOc1ccccc1C(N)=O`, the Potency entry in the assay with CP247, with CP250, in the assay with CP252, in the assay on CP256, in the assay on CP260 and in the assay with CP262 was “inactive” in each case. Also, the Potency entry with CP265, in the assay on CP266, with CP268, in the assay with CP269, in the assay on CP286 and in the assay with CP297 was “inactive” throughout. The Potency result with CP305, in the assay with CP315, in the assay with CP325, in the assay with CP329, in the assay on CP335 and with DFO2036 was “inactive” throughout. Besides, in the assay on DIV14, the Potency entry is “inactive”.
With `CNCCc1ccccn1`, the Potency entry with CP247, with CP250, in the assay with CP252, with CP256, in the assay on CP260 and in the assay on CP262 was “inactive” each time. For the same compound, the Potency result in the assay with CP265, in the assay with CP266, in the assay on CP268, in the assay on CP269, with CP286 and with CP291 was “inactive” in each case. In addition, the Potency result with CP305, in the assay on CP315, with CP325, with CP329, with CP335 and with DFO2036 was “inactive” each time. Moreover, the Potency entry in the assay with DIV14 was “inactive”.
As to `C#C[C@]1(OC(C)=O)CC[C@H]2[C@@H]3CCC4=C/C(=N/O)CC[C@@H]4[C@H]3CC[C@@]21CC`, the Potency entry in the assay on CP247, in the assay on CP250, in the assay on CP252, in the assay with CP256, in the assay on CP260 and in the assay on CP262 was “inactive” each time. Also, the Potency entry with CP265, in the assay with CP266, in the assay with CP268, in the assay with CP269, in the assay with CP286 and in the assay on CP291 was “inactive” throughout. Further, the Potency result in the assay on CP297, in the assay with CP305, in the assay with CP315, in the assay on CP325, with CP329 and in the assay with DFO2036 was “inactive” each time.
Take `CC(=O)N[C@@H](CCC(=O)O)C(=O)O`: the Potency entry in the assay on CP247, in the assay on CP250, with CP252, with CP256, with CP260 and with CP262 was “inactive” in each case. For the same compound, the Potency entry in the assay with CP265, in the assay with CP266, with CP268, with CP269, in the assay with CP286 and with CP297 was “inactive” throughout. Besides, the Potency entry in the assay on CP305, in the assay on CP315, in the assay with CP325, in the assay on CP329, in the assay with CP335 and with DFO2036 was “inactive” throughout. Also, the Potency result in the assay on DIV14 is “inactive”.
